Results: PubChem BioAssay AID651640 (Broad Institute, 2012)
“And” between values parts separate entries of the source, which are not always exact repeats. Equal values may be shown once. Among all 350,000 compounds or so, about 6,000 (1.7%) were called active. Another 5% or so got no clear call; they are omitted. Cut-off read from the data, not from the text of the source: active = CPE inhibition above about 20% (passing the limit was not always enough); inconclusive = no clear call, values can overlap the other calls; tested in BHK-21 cells. Shown is part of a subset that was picked to be rich in actives. The source holds several records for some structures; these can differ, active in one and inactive in another.

Experiment: protection of cells from dengue 2 killing – plate reader, single concentration, primary screen (AID 651640);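 note: 0% = median of neutral control wells and 100% = median of positive control wells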
Conditions: DENV2-infected cells, cytopathic effect rescue, at 9.99 µM, stronger effect = higher value

Structure (SMILES)	CPE inhibition
C[C@H](CO)N1C[C@H](C)[C@H](CN(C)Cc2cccc(C(=O)O)c2)Oc2ncc(-c3ccccc3F)cc2C1=O	5.26% (inactive)
O=C(NCC1CC1)[C@@H]1[C@@H](CO)[C@@H]2Cn3c(ccc(-c4ccncc4)c3=O)[C@@H]2N1Cc1cocn1	6.32% (inactive)
Cc1cccc(-c2ccc(C3[C@H]4CNC[C@@H]3N4S(=O)(=O)c3ccccc3F)cc2)c1 (stereo not given in full)	-1.96% (inactive) and 22.1% (active)
CC(C)(C)[S@](=O)N1Cc2cc(C(=O)N3CCCCC3)nc(-c3cccc(Br)c3)c2[C@@H]1CCO	41.3% (active)
CN1C[C@@H]2[C@H](c3ccccc31)[C@H](CO)N2C(=O)Nc1ccc(F)cc1	-5.89% (inactive)
O=S(=O)(NC[C@H]1[C@@H](c2ccccc2)[C@@H](CO)N1CC1CC1)c1ccccc1	8.65% (inactive)
COC(=O)C[C@@H]1C[C@H]2c3cc(NC(=O)CN(C)C)ccc3O[C@H]2[C@H](CO)O1	1.76% (inactive)
C[C@H](CO)N1C[C@H](C)[C@@H](CN(C)Cc2ccc(C(F)(F)F)cc2)Oc2c(NC(=O)NC3CCCCC3)cccc2C1=O	37.7% (active)
COc1ccc(S(=O)(=O)N[C@H]2C=C[C@@H](CC(=O)O)O[C@@H]2CO)cc1	-1.75% (inactive)
Cc1noc(C)c1S(=O)(=O)Nc1ccc2c(c1)C(=O)N([C@H](C)CO)C[C@H](C)[C@H](CN(C)S(C)(=O)=O)OCCCC[C@H](C)O2	-2.38% (inactive)
C[C@@H]1CN([C@H](C)CO)C(=O)c2cc(NS(C)(=O)=O)ccc2O[C@@H]1CN(C)S(C)(=O)=O	-0.244% (inactive)
COc1ccc(C2CC(c3cccs3)=NN2C(=O)CCC(=O)O)cc1OC (stereo not given)	36.9% (active)
COc1cc2c(cc1OC)C(Nc1ccc(S(N)(=O)=O)cc1)=NC(C)(C)C2	23.5% (active)
Cc1noc(C)c1NC(=O)Nc1ccc2c(c1)C(=O)N([C@@H](C)CO)C[C@H](C)[C@H](CN(C)Cc1ccc(C(=O)O)cc1)OCCCC[C@@H](C)O2	-4.14% (inactive)
COc1ccc(OC)c(C(=O)c2ccc(Cl)cc2)c1	1.87% (inactive)
O=C(C[C@@H]1C[C@@H]2c3cc(NC(=O)NC4CCCC4)ccc3O[C@@H]2[C@H](CO)O1)NCC(F)(F)F	7.08% (inactive)
COC(=O)[C@H]1C[C@H](OC(=O)NCc2ccccc2)[C@@]2(O)CN(S(=O)(=O)c3ccc(C)cc3)CC2[C@H]1C(=O)OC (stereo not given in full)	11.6% (inactive)
CC(C)C[C@@H](COCc1ccc(Cl)cc1)N1CCN(C(=O)c2ccc(Cl)cc2Cl)CCC1=O	-4.03% (inactive)
C=CCN=C1NC(c2cccc(C(F)(F)F)c2)C(C(=O)OC)=C(C)N1C (stereo not given)	2.58% (inactive)
C[C@H]1CN([C@@H](C)CO)C(=O)Cc2cc(NC(=O)Nc3cccc4ccccc34)ccc2O[C@H]1CN(C)CC1CC1	2.69% (inactive)
COc1ccc(S(=O)(=O)N2C[C@@H](O)COC[C@H]3O[C@H](CC(=O)N[C@H]4CCN(Cc5ccccc5)C4)CC[C@@H]32)cc1	13.5% (inactive)
C[C@H](CO)N1C[C@H](C)[C@@H](CN(C)C(=O)c2ccccc2)OCCCC[C@H](C)Oc2ccc(NC(=O)c3ccccc3)cc2C1=O	13.1% (inactive)
CO[C@@H]1CN(C)C(=O)c2cc(NC(=O)C3CC3)ccc2OC[C@H](C)N(C(=O)CN2CCOCC2)C[C@@H]1C	-10.9% (inactive) and -2.35% (inactive)
CCCC#Cc1ccc([C@H]2[C@H]3CN(Cc4cncnc4)CCCCN3[C@H]2CO)cc1	-10.9% (inactive)
O=C(NC1CCCC1)[C@H]1[C@H](CO)[C@H]2Cn3c(cccc3=O)[C@H]2N1C(=O)NC1CCCC1	1.25% (inactive)

Structure (SMILES)	CPE inhibition
C[C@@H]1CCCCO[C@H](CN(C)C(=O)Cc2ccccc2)[C@H](C)CN([C@@H](C)CO)C(=O)c2cc(NS(=O)(=O)c3ccc(F)cc3)ccc2O1	-10.6% (inactive)
CCC(=O)N(C)C[C@@H]1Oc2cc(C#C[C@H](C)O)ccc2S(=O)(=O)N([C@@H](C)CO)C[C@H]1C	-5.73% (inactive)
COc1ccc(C#Cc2cnc3c(c2)C(=O)N([C@H](C)CO)C[C@H](C)[C@@H](CN(C)C)O3)cc1	19.9% (inactive)
COc1ccc(-c2cn(CC[C@H]3CC[C@@H](NC(=O)CCN4CCCCC4)[C@H](CO)O3)nn2)cc1	-5.26% (inactive)
C[C@H]1CN([C@@H](C)CO)C(=O)c2cc(NS(=O)(=O)c3cccs3)ccc2O[C@@H]1CN(C)C(=O)Nc1cccc2ccccc12	-2.31% (inactive)
COc1ccc(C#Cc2ccc3c(c2)[C@]2(C(=O)N3)[C@H](C(=O)N3CCCCCCC3)[C@H]3C(=O)O[C@H](c4ccccc4)[C@H](c4ccccc4)N3[C@@H]2c2ccc(O)cc2)cc1	16.4% (inactive)
CC(C)CC#Cc1ccc([C@H]2[C@H]3CN(C(=O)CN4CCOCC4)CC(=O)N3[C@H]2CO)cc1	-1.35% (inactive)
O=C(Nc1cc(F)ccc1F)N1CCCCN2[C@H](C1)[C@H](c1ccc(-c3cccnc3)cc1)[C@@H]2CO	-2.73% (inactive)
Cc1cc(NS(=O)(=O)c2ccc(NC(=S)NC(=O)c3ccc(F)cc3Cl)cc2)no1	78.9% (active)
C[C@@H]1CCCCO[C@@H](CN(C)C(=O)Nc2ccc(C(F)(F)F)cc2)[C@H](C)CN([C@H](C)CO)C(=O)c2cc(NC(=O)c3ccccc3)ccc2O1	4.25% (inactive)
O=C(Nc1ccccc1)N[C@@H]1CC[C@H](CCn2cc(-c3ccccc3F)nn2)O[C@@H]1CO	10.9% (inactive)
COc1ccc(S(=O)(=O)Nc2ccc3c(c2)CC(=O)N([C@@H](C)CO)C[C@@H](C)[C@@H](CN(C)C(=O)Nc2c(C)noc2C)O3)cc1	29.8% (active)
Cc1ccccc1C1=NC(C(F)(F)F)(C(F)(F)F)c2c(n(-c3ccc(F)cc3)c(=O)[nH]c2=O)N1	22.3% (active)
Cc1noc(C)c1S(=O)(=O)Nc1ccc2c(c1)C(=O)N([C@@H](C)CO)C[C@H](C)[C@H](CN(C)CC1CCCCC1)OCCCC[C@H](C)O2	-11.5% (inactive)
COc1cccc(-c2ccc3n(c2=O)C[C@@H]2[C@@H](CO)[C@H](C(=O)NCC4CC4)N(C(=O)NC(C)C)[C@H]32)c1	13.2% (inactive)
CCNC(=O)C[C@@H]1CC[C@H]2[C@@H](COc3ccc(NC(=O)Cc4cccs4)cc3C(=O)N2C)O1	-0.188% (inactive)
CCCNC(=O)N1[C@@H](C#N)[C@H](c2ccc(-c3ccc(C(=O)N(C)C)cc3)cc2)[C@@H]1CO	-5.96% (inactive)
C[C@H](CO)N1C[C@H](C)[C@@H](CN(C)Cc2ccncc2)Oc2ccc(NC(=O)Nc3ccccc3)cc2C1=O	7.94% (inactive)
CCS(=O)(=O)N1Cc2cc(C(=O)N(C)C)nc(-c3cccc(-c4ccc(C#N)cc4)c3)c2[C@H]1CCO	20.3% (active)
O=C(C[C@H]1CC[C@@H]2[C@H](COC[C@H](O)CN2S(=O)(=O)c2ccc(Cl)cc2)O1)N[C@@H]1CCN(Cc2ccccc2)C1	-1.97% (inactive)
Nc1ccccc1-c1cn(CC(=O)Nc2ccon2)nn1	15.8% (inactive)
CCNC[C@@H]1[C@@H](c2ccccc2)[C@@H](CO)N1C(=O)Cc1ccccn1	-0.972% (inactive)
O=C(CN1CCOCC1)NC[C@@H]1N[C@@H](CO)[C@@H]1c1ccc(-c2ccccc2)cc1	29.8% (active)
O=C(NC1CCC1)[C@H]1[C@H](CO)[C@H]2Cn3c(ccc(C4=CCCCC4)c3=O)[C@@H]1N2CC1CC1	-0.675% (inactive)
Cc1ccc(S(=O)(=O)N2C[C@@H](O)COC[C@@H]3O[C@@H](CC(=O)N[C@H]4CCN(Cc5ccccc5)C4)CC[C@H]32)cc1	-6.36% (inactive)
